Test results published in PubChem BioAssay (NCI).
About 79,000 compounds went through this panel and 15% of them were active in at least one assay; those are over-represented in the sample as a whole. The source made the active and inactive calls. Cut-off read from the data, not from the text of the source: active = growth inhibition above about 70%; inactive = the rest.

Assay: NCI Yeast Anticancer Drug Screen. Data for the bub3 strain (AID 167)
Details: S. cerevisiae bub3 mutant strain, at 50.0 µM, active compounds read high
Method in brief: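 In this screen, a yeast mutant lacking normal mitotic checkpoint function is challenged with compound. Relative growth versus vehicle gives the inhibition value.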
In the case of `Cc1ccc(-c2nnc(C)o2)cc1`, the growth inhibition is reported as 13.3% (inactive).
In the case of `CCCCCCCCOCCS(=O)(=O)O`, the growth inhibition is reported as -10.8% (inactive).
With `CC(=O)NC(CSC1=C2NC(=O)\C=C/C=C/C=C\C(C)C(O)CC(=O)/C(C)=C\CC(O)/C=C/C(C)C(O)C(C)C=C(C)C(=O)c3c(O)c(C)cc(c3C1=O)C2=O)C(=O)O` (stereo not given) the growth inhibition was 15.4% (inactive).
In the case of `Cc1ccc(S(=O)(=O)Nc2ccc3nc(C)oc3c2)cc1`, the growth inhibition is reported as 45% (inactive).
In the case of `CC(NC(=O)NCCCl)c1cccc2ccccc12` (stereo not given), the growth inhibition is reported as -8.25% (inactive).
With `CN(C)C(=S)Oc1ccc([N+](C)(C)C)cc1` the growth inhibition was 3.15% (inactive).
With `CSc1cc(/C=C/c2ccccc2)ccc1N` the growth inhibition was 5.25% (inactive).
With `Cc1ccc(N=Cc2ccc(C(N)=S)cc2)cc1` the growth inhibition was 18.8% (inactive).
In the case of `CC(NC(=O)CN)C(=O)O` (stereo not given), the growth inhibition is reported as 5.15% (inactive).
With `NC1CCCCC1N.O=NN1CCCCCC1(P(=O)([O-])[O-])P(=O)([O-])[O-].[Na+].[Pt+2]` the growth inhibition was -12.6% (inactive).
For `Clc1ccc2cc(Cl)c3ccccc3c2c1`, the growth inhibition was 4.25% (inactive).
In the case of `CC1(C)OC2OC(C3CC3)C(O)C2O1` (stereo not given), the growth inhibition is reported as 11.9% (inactive).
For `CCOC(=O)NCc1cccc2ccccc12`, the growth inhibition was 10.7% (inactive).
In the case of `CCOC(=O)/C=C/n1c2ccccc2c(=O)c2cc(OC)ccc21`, the growth inhibition is reported as -8.95% (inactive).
For `OC(C/C(=N\Nc1ccccc1)c1ccc(F)cc1)(C(F)(F)F)C(F)(F)F`, the growth inhibition was 98.3% (active).
With `O=C(O)CCCCC1CCCC1` the growth inhibition was 18.5% (inactive).
In the case of `COc1cccc(CCC(=O)O)c1`, the growth inhibition is reported as -1.45% (inactive).
In the case of `Cc1ccc(N=C=C(c2ccc(Cl)cc2)c2ccc(Cl)cc2)cc1`, the growth inhibition is reported as 59.6% (inactive).
In the case of `CCC1NC(N=Nc2ccc([N+](=O)[O-])cc2)(P(=O)(OC(C)C)OC(C)C)OC1=O` (stereo not given), the growth inhibition is reported as 17.5% (inactive).
In the case of `CC1CSC(=S)N1C(=O)N1C(=S)SCC1C` (stereo not given), the growth inhibition is reported as -43.9% (inactive).
For `CCCC(=O)N(CC)CC`, the growth inhibition was 0% (inactive).
With `O=C(O)c1cccc2c1C1CCC2c2cccc(C(=O)O)c21` the growth inhibition was -2.6% (inactive).
For `C(=C(c1ccccc1)c1ccccc1)=C(c1ccccc1)c1ccccc1`, the growth inhibition was 4.95% (inactive).
In the case of `CC(=O)Oc1cc(Oc2c(OC(C)=O)cc(Oc3c(OC(C)=O)cc(OC(C)=O)c(OC(C)=O)c3OC(C)=O)cc2OC(C)=O)cc(OC(C)=O)c1OC(C)=O`, the growth inhibition is reported as 15.4% (inactive).
For `NC(=O)NC(NC(=O)NC(NC(N)=O)c1ccco1)c1ccco1` (stereo not given), the growth inhibition was 2.05% (inactive).
With `Clc1nc(Cl)c2ncn(C3CCCO3)c2n1` (stereo not given) the growth inhibition was 44% (inactive).
With `COC(=O)C1CCCCC1C(=O)OC` (stereo not given) the growth inhibition was -5.3% (inactive).
In the case of `CC(C)(C)NO`, the growth inhibition is reported as 13.6% (inactive).
With `CN1CCN(CCN2C(=O)c3ccccc3C2=O)CC1` the growth inhibition was -10.8% (inactive).
For `COc1cc2ccc3c4cc(OC)c(OCc5ccccc5)cc4cnc3c2cc1OC`, the growth inhibition was 27.4% (inactive).
For `Cc1ccc(O)c(C(=O)c2ccc(Cl)c(Cl)c2)c1`, the growth inhibition was 58.1% (inactive).
For `CC(C)c1sc([S-])n[n+]1-c1ccccc1`, the growth inhibition was -4.3% (inactive).
For `Cc1cc(C)[n+](C)c(/C=C/c2ccc([N+](=O)[O-])cc2)n1`, the growth inhibition was 22.4% (inactive).
For `COc1ccc(NC(C)=O)cc1Br`, the growth inhibition was -17.6% (inactive).
With `Nc1nc(N)nc(-c2ccccc2NC(=O)c2ccccc2N)n1` the growth inhibition was 6.85% (inactive).
For `CN(C)CCCN(c1nc2cc(Cl)ccc2o1)c1nc2cc(Cl)ccc2o1`, the growth inhibition was 8.7% (inactive).
With `CC(C)=CCCC(C)C=O` (stereo not given) the growth inhibition was -20.1% (inactive).
With `COc1ccc(Cc2coc3ccccc3c2=O)cc1` the growth inhibition was 25.2% (inactive).
For `O=C(NCCCl)Nc1cccc2c1CCC2`, the growth inhibition was -23.1% (inactive).
In the case of `COc1cccc(C2c3cc4c(cc3OC(C)(O)C2C)OCO4)c1OC` (stereo not given), the growth inhibition is reported as 24.8% (inactive).

Assay: NCI Yeast Anticancer Drug Screen. Data for the mlh1 rad18 strain (AID 175)
Details: S. cerevisiae mlh1 rad18 strain growth inhibition; at 50.0 µM; active compounds read high
Method in brief: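 Vehicle-treated cultures served as the reference for growth inhibition in a yeast strain carrying DNA damage repair alterations exposed to each compound.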
With `Cc1ccc(-c2nnc(C)o2)cc1` the growth inhibition was 6.2% (inactive).
With `CCCCCCCCOCCS(=O)(=O)O` the growth inhibition was 35.8% (inactive).
In the case of `CC(=O)NC(CSC1=C2NC(=O)\C=C/C=C/C=C\C(C)C(O)CC(=O)/C(C)=C\CC(O)/C=C/C(C)C(O)C(C)C=C(C)C(=O)c3c(O)c(C)cc(c3C1=O)C2=O)C(=O)O` (stereo not given), the growth inhibition is reported as 8.45% (inactive).
In the case of `Cc1ccc(S(=O)(=O)Nc2ccc3nc(C)oc3c2)cc1`, the growth inhibition is reported as 17% (inactive).
In the case of `CC(NC(=O)NCCCl)c1cccc2ccccc12` (stereo not given), the growth inhibition is reported as 5.15% (inactive).
In the case of `CN(C)C(=S)Oc1ccc([N+](C)(C)C)cc1`, the growth inhibition is reported as -1% (inactive).
With `CSc1cc(/C=C/c2ccccc2)ccc1N` the growth inhibition was 2% (inactive).
In the case of `Cc1ccc(N=Cc2ccc(C(N)=S)cc2)cc1`, the growth inhibition is reported as 24% (inactive).
For `CC(NC(=O)CN)C(=O)O` (stereo not given), the growth inhibition was 4.4% (inactive).
In the case of `NC1CCCCC1N.O=NN1CCCCCC1(P(=O)([O-])[O-])P(=O)([O-])[O-].[Na+].[Pt+2]`, the growth inhibition is reported as -10.4% (inactive).
For `Clc1ccc2cc(Cl)c3ccccc3c2c1`, the growth inhibition was -0.05% (inactive).
With `CC1(C)OC2OC(C3CC3)C(O)C2O1` (stereo not given) the growth inhibition was -1.85% (inactive).
For `CCOC(=O)NCc1cccc2ccccc12`, the growth inhibition was 2.5% (inactive).
With `CCOC(=O)/C=C/n1c2ccccc2c(=O)c2cc(OC)ccc21` the growth inhibition was -2.4% (inactive).
In the case of `OC(C/C(=N\Nc1ccccc1)c1ccc(F)cc1)(C(F)(F)F)C(F)(F)F`, the growth inhibition is reported as 98.6% (active).
For `O=C(O)CCCCC1CCCC1`, the growth inhibition was 56.4% (inactive).
In the case of `COc1cccc(CCC(=O)O)c1`, the growth inhibition is reported as 2.7% (inactive).
With `Cc1ccc(N=C=C(c2ccc(Cl)cc2)c2ccc(Cl)cc2)cc1` the growth inhibition was 77.2% (active).
For `CCC1NC(N=Nc2ccc([N+](=O)[O-])cc2)(P(=O)(OC(C)C)OC(C)C)OC1=O` (stereo not given), the growth inhibition was 10.8% (inactive).
For `CC1CSC(=S)N1C(=O)N1C(=S)SCC1C` (stereo not given), the growth inhibition was -35.5% (inactive).
In the case of `CCCC(=O)N(CC)CC`, the growth inhibition is reported as -20.9% (inactive).
For `O=C(O)c1cccc2c1C1CCC2c2cccc(C(=O)O)c21`, the growth inhibition was 9.7% (inactive).
For `C(=C(c1ccccc1)c1ccccc1)=C(c1ccccc1)c1ccccc1`, the growth inhibition was 32% (inactive).
In the case of `CC(=O)Oc1cc(Oc2c(OC(C)=O)cc(Oc3c(OC(C)=O)cc(OC(C)=O)c(OC(C)=O)c3OC(C)=O)cc2OC(C)=O)cc(OC(C)=O)c1OC(C)=O`, the growth inhibition is reported as 10.4% (inactive).
For `NC(=O)NC(NC(=O)NC(NC(N)=O)c1ccco1)c1ccco1` (stereo not given), the growth inhibition was 15.3% (inactive).
In the case of `Clc1nc(Cl)c2ncn(C3CCCO3)c2n1` (stereo not given), the growth inhibition is reported as 4.95% (inactive).
For `COC(=O)C1CCCCC1C(=O)OC` (stereo not given), the growth inhibition was 6% (inactive).
For `CC(C)(C)NO`, the growth inhibition was -3.8% (inactive).
For `CN1CCN(CCN2C(=O)c3ccccc3C2=O)CC1`, the growth inhibition was -43.8% (inactive).
For `COc1cc2ccc3c4cc(OC)c(OCc5ccccc5)cc4cnc3c2cc1OC`, the growth inhibition was 23% (inactive).
With `Cc1ccc(O)c(C(=O)c2ccc(Cl)c(Cl)c2)c1` the growth inhibition was 11.2% (inactive).
In the case of `CC(C)c1sc([S-])n[n+]1-c1ccccc1`, the growth inhibition is reported as 7% (inactive).
For `Cc1cc(C)[n+](C)c(/C=C/c2ccc([N+](=O)[O-])cc2)n1`, the growth inhibition was 23.2% (inactive).
With `COc1ccc(NC(C)=O)cc1Br` the growth inhibition was -20.9% (inactive).
In the case of `Nc1nc(N)nc(-c2ccccc2NC(=O)c2ccccc2N)n1`, the growth inhibition is reported as 18% (inactive).
For `CN(C)CCCN(c1nc2cc(Cl)ccc2o1)c1nc2cc(Cl)ccc2o1`, the growth inhibition was 48.5% (inactive).
In the case of `CC(C)=CCCC(C)C=O` (stereo not given), the growth inhibition is reported as 1.3% (inactive).
In the case of `COc1ccc(Cc2coc3ccccc3c2=O)cc1`, the growth inhibition is reported as 9.4% (inactive).
In the case of `O=C(NCCCl)Nc1cccc2c1CCC2`, the growth inhibition is reported as -4.8% (inactive).
In the case of `COc1cccc(C2c3cc4c(cc3OC(C)(O)C2C)OCO4)c1OC` (stereo not given), the growth inhibition is reported as 21.6% (inactive).
